Data from the supplement of paper PMC11417369.
Whole data set: some 25,000 sequences, median “ln(normalized median fluorescence intensity)” near 7.1, cut for the highest 2% near 10. This is one part of a sample in which the highest values are shown more often than they occur.

Each sequence was assayed on PfSIP2 AP2 domain 1 (GST-tagged) (assay: gcPBM binding intensity (ln(normalized median fluorescence intensity)); higher = stronger DNA binding).
In short: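 Binding intensity values are the highest Masliner-normalised natural-log median intensity among replicate spots of either probe orientation. The binding step lasted 1 h in 1× PBS with 1% milk, 0.2 mg/ml BSA, 0.5% salmon testes DNA and 0.03% Triton X-100, using GST-tagged P. falciparum DNA-binding domains expressed in E. coli on an Agilent 4 × 180k array of primer-extended double-stranded 36-bp intergenic genomic probes plus negative controls. Alexa488 anti-GST antibody and a 488 nm scan detected bound protein.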
“CCTAAAGTGTAAAATTCACACACATATATATATATA [CACACA_site8385]” was tested, and the “gcPBM binding intensity (ln)” value was 8.94.
For “TATATATATATATGGGTGCATTTTTTTGTCCATGTA [GTGCAC_site9868]”, the “gcPBM binding intensity (ln)” value was 10.7.
“GTATTATTTTATGATGCATGTGTATTTCATATATGC [TGCATGCA_site660]” was tested, and the “gcPBM binding intensity (ln)” value was 6.98.
“TATGAACACCAACACACACACAAAAAAAAAAAAAAA [CACACA_site2013]” was tested, and the “gcPBM binding intensity (ln)” value was 7.3.
With “CATATTTACTATCACACACACGATATATATAAATAT [CACACA_site1241]” the “gcPBM binding intensity (ln)” value was 7.25.
“TATATGAAGTACACAATACACACTAATTATATATAA [CACACA_site2608]” was tested, and the “gcPBM binding intensity (ln)” value was 7.12.
With TATTTCACTTTTTGTCTGCACTAAAATTTTATGGTA the “gcPBM binding intensity (ln)” value was 7.74.
With “TTAATTACACAAAAAAGTACTTGATATTGTTTATTA [XGTACX_site3449]” the “gcPBM binding intensity (ln)” value was 6.85.
For “AAAAAAATAAGGTGCACACAAAAAAAAAAAAAAAAA [CACACA_site812]”, the “gcPBM binding intensity (ln)” value was 12.4.
With “AATATTTACAGACATGCGCACACATAAATAAATAAT [CACACA_site8760]” the “gcPBM binding intensity (ln)” value was 8.81.
With “TAGTTGCACATGTATACACACAAAAAATATTTTATG [CACACA_site475]” the “gcPBM binding intensity (ln)” value was 7.68.
“AAAAGACATTTTTTTTTATAAATACACACGTACGTG [TGCATGCA_negctrl_site281]” was tested, and the “gcPBM binding intensity (ln)” value was 6.95.
In the case of “AAAAATAATCATTAGGTGCAAAAAATATATATATAT [GTGCAC_site9631]”, the “gcPBM binding intensity (ln)” value is reported as 9.96.
In the case of “TTTCTAATTTATATCACACACATATAAATATAGTAA [CACACA_site6210]”, the “gcPBM binding intensity (ln)” value is reported as 7.19.
“TATATTTCTTCTATAACATGCAGATATATGAAAATA [TGCATGCA_site971]” was tested, and the “gcPBM binding intensity (ln)” value was 7.11.
With “TGTTTTATTTATTAAGCACACGCGATTTAAAAAATA [CACACA_site981]” the “gcPBM binding intensity (ln)” value was 6.79.
For “TTTTTTTTTGGGGGTGCATGCAAGACATATATTTAA [TGCATGCA_site228]”, the “gcPBM binding intensity (ln)” value was 11.6.
For “ATATGAAGTTATATAGTGCACATGTACAACCAAATC [GTGCAC_site9974]”, the “gcPBM binding intensity (ln)” value was 10.4.
“TGAGAGAGAAACGTAGTGCATAAAATCAAATTTAGA [GTGCAC_site9737]” was tested, and the “gcPBM binding intensity (ln)” value was 7.82.
In the case of “TTGTTTATCAACAGCACACACAACAACAACAACAAC [CACACA_site458]”, the “gcPBM binding intensity (ln)” value is reported as 7.25.
In the case of “TGCAAAAAATTCCACACACACACACGCATATAAATA [CACACA_site6696]”, the “gcPBM binding intensity (ln)” value is reported as 7.27.
With “AATGGGATCATGGTATGTACTTACACAAATGAATTA [XGTACX_site5389]” the “gcPBM binding intensity (ln)” value was 6.82.
“ATATTATAAAATAAAAGTACACAATTATATATATAT [XGTACX_site8812]” was tested, and the “gcPBM binding intensity (ln)” value was 8.6.
“ATTATAAAAGAATTTTTTTTTATTTCATTAAAATAT [CACACA_negctrl_site1137]” was tested, and the “gcPBM binding intensity (ln)” value was 6.57.
“TATGAAGTACACAATACACACTAATTATATATAAAT [CACACA_site5444]” was tested, and the “gcPBM binding intensity (ln)” value was 6.91.
With “TATATATATATATATGTGCACTGAAAGAATTATACA [GTGCAC_site9586]” the “gcPBM binding intensity (ln)” value was 10.3.
With “TATAATAATATTTATTGTACAATTAGTTTAATTCAT [XGTACX_site272]” the “gcPBM binding intensity (ln)” value was 7.08.
With “TTTTTTAAATATTAAAAATGGGATCTTATAACATAT [GTGCAC_negctrl_site666]” the “gcPBM binding intensity (ln)” value was 6.91.
For “TTTTTTTTTTCTTAGGTGCAAAAAATAAGTATATAT [GTGCAC_site9394]”, the “gcPBM binding intensity (ln)” value was 10.1.
“AGAAAAATAAACAAATGTACAAATTATTACTATATA [XGTACX_site1087]” was tested, and the “gcPBM binding intensity (ln)” value was 6.8.
For “ATTAAATGCACATATACACACACCCAATTTTAAGTT [CACACA_site3049]”, the “gcPBM binding intensity (ln)” value was 7.4.
With “TATATATAATATACATGTACAAATGTATTTAAAAAT [XGTACX_site6090]” the “gcPBM binding intensity (ln)” value was 7.07.
In the case of “ATAAAAATTGATTATACACACGCGCCCAGACAACAA [CACACA_site5870]”, the “gcPBM binding intensity (ln)” value is reported as 7.24.
“TGAATATGTAAATGCACACCAAAAAAAAAAAAAAAA [CACACA_site3566]” was tested, and the “gcPBM binding intensity (ln)” value was 7.29.
For “ATGTATATATTTACGTGTACATATTCATGTGATATC [XGTACX_site5871]”, the “gcPBM binding intensity (ln)” value was 7.
With “TATAAATTTTGTTTAGCACACACACCGACATACATA [CACACA_site9033]” the “gcPBM binding intensity (ln)” value was 7.28.
For AAAAAAAAAATACAGGTGCAATAAGAAAAAAATGGT, the “gcPBM binding intensity (ln)” value was 10.2.
In the case of “ACAAAGTAAAATAATGCATGTAGGTATACATAATTA [TGCATGCA_site607]”, the “gcPBM binding intensity (ln)” value is reported as 6.64.
For “AAAAAATAAAAAATATGTACACATTCAAAATTTTAC [XGTACX_site8479]”, the “gcPBM binding intensity (ln)” value was 6.91.
“TTTTTTTTTATAAATACACACGTACGGGTGCATAAC [CACACA_site8444]” was tested, and the “gcPBM binding intensity (ln)” value was 11.3.
For “AACTTTTTACAAACAGGTACGCATATATATATATAT [XGTACX_site5081]”, the “gcPBM binding intensity (ln)” value was 8.9.
With “AAAAAAAATGATAATATACACACTTATGGGAGAGCG [CACACA_site2516]” the “gcPBM binding intensity (ln)” value was 6.97.
With “GTAATATTAAAATATACACACATAGAATATATATAT [CACACA_site4391]” the “gcPBM binding intensity (ln)” value was 8.8.
For “TTTTATGCATGTGAAGTGCAAAATAAAAAATAAAAT [GTGCAC_site9612]”, the “gcPBM binding intensity (ln)” value was 10.2.
“TAAAAACAAAAATGTTGTACATAATATAAAACAATT [XGTACX_site6380]” was tested, and the “gcPBM binding intensity (ln)” value was 7.04.
“CACACCCACCAACACACACACACACCCACCCATATA [CACACA_site366]” was tested, and the “gcPBM binding intensity (ln)” value was 7.11.
In the case of “AAAATTAATATCTTGGTGCATTTTTTAATATTATTA [GTGCAC_site9638]”, the “gcPBM binding intensity (ln)” value is reported as 10.
